According to PubChem BioAssay AID485297 (National Center for Advancing Translational Sciences (NCATS), 2010):
Among all 320,000 compounds or so, about 9,100 (2.8%) were called active. About 3% were inconclusive and are not listed. Calls come from the whole dose curve; as a rule, active = well fitted activation curve with a large enough effect; inconclusive = small, poorly fitted or top-dose-only effect; inactive = no such curve, though single readings can be large or run the other way. Shown is part of a subset that was picked to be rich in actives. Entries that show only a call come without a potency.
Potency is the fitted concentration of half-maximal effect.

Assay: qHTS Assay for Rab9 Promoter Activators; note: nearly all actives have a fitted effect of over 60% in size
Details: Huh7 Rab9 promoter-luciferase reporter, luminescence, 24 h; series mostly up to 9.22 µM
Outline: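 Stable Rab9-luc Huh7, 1500 cells/well, 2 h settle; cmpd in DMSO, 24 h, 37 °C/5% CO2; luciferase reagent 10 min RT; luminescence.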
With `COc1ccc(CN2CCN(C(=O)c3cc(C4CC4)nn3-c3ccccc3)CC2)cc1F` the Potency was “inactive”.
With `Cc1ncc(CO)c(/C=N/NC(=O)c2cccc(S(=O)(=O)N3CCCC3)c2)c1O` the Potency was “inactive”.
With `CSc1ccccc1OCc1cc(C(=O)N(C)CCc2c(C)n[nH]c2C)no1` the Potency was “inactive”.
With `O=C(Nc1cccnc1Cl)c1cc(-c2ccccc2O)on1` the Potency was “inactive”.
In the case of `CC(NC(=O)c1cccc(S(=O)(=O)N2CCc3ccccc3C2)c1)c1ccco1` (stereo not drawn), the Potency is reported as “inactive”.
In the case of `COc1ccc(C(=O)NCC(=O)N/N=C/c2cccnc2)cc1`, the Potency is reported as “inactive”.
For `CN(Cc1ccccc1)S(=O)(=O)c1nnc(NC(=O)c2ccccc2F)s1`, the Potency was “inactive”.
In the case of `COc1cccc(C(O)c2nc3ccccc3n2C)c1` (stereo not drawn), the Potency is reported as “inactive”.
For `CCCCCCCC(=O)OC(CN1CCCCCC1)CN1CCCC1=O` (stereo not drawn), the Potency was “inactive”.
For `Cc1cc(Cl)c2oc(C(=O)N3CCC(O)(c4ccccc4)CC3)c(C)c2c1`, the Potency was “inactive”.
In the case of `N#CC1(NC(=O)COC(=O)CCN=C2NS(=O)(=O)c3ccccc32)CCCCC1`, the Potency is reported as “inactive”.
With `Cc1cc(C(F)(F)F)nc(SCC(=O)Nc2nccs2)n1` the Potency was “inactive”.
In the case of `O=C(Nc1nc2ccccc2s1)c1ccc2c(c1)OCO2`, the Potency is reported as 0.316 µM (active).
In the case of `N#Cc1ccc(C2N=C(c3ccccc3)NO2)cc1` (stereo not drawn), the Potency is reported as 1.78 µM (active).
For `NC(=O)c1cc2ccccc2o/c1=N/NC(=O)c1cccc(F)c1`, the Potency was “inactive”.
With `C/C(CC(=O)Nc1cccc(F)c1)=N\NC(=O)C(=O)NC1CCCCC1` the Potency was “inactive”.
For `Cc1ccc(C(=O)NNc2ncnc3ccccc23)cc1`, the Potency was 3.98 µM (active).
In the case of `COc1ccc(-n2nnnc2-c2nc3ccccc3s2)cc1`, the Potency is reported as 2.82 µM (active).
With `CC(Sc1nnc(-c2cccs2)n1C1CC1)C(=O)NCC1CCCO1` (stereo not drawn) the Potency was “inactive”.
In the case of `CCOC(=O)C1=C(COC(=O)[C@H](C)NS(=O)(=O)c2ccccc2F)NC(=O)NC1C` (stereo partly drawn), the Potency is reported as “inactive”.
In the case of `O=C(Nc1ccccc1)N1CCC(C(=O)N2CCN(Cc3ccccc3)CC2)CC1`, the Potency is reported as “inactive”.
In the case of `Brc1ccc2nc(N3CCCC3)sc2c1`, the Potency is reported as 1.41 µM (active).
For `COc1ccc(C(=O)Nc2ccc(N3CCC(C)CC3)cc2)cc1Br`, the Potency was “inactive”.
In the case of `Cc1nn(Cc2ccccc2)c(C)c1C(=O)NCCCN1CCCC1=O`, the Potency is reported as “inactive”.
For `O=C(NCC1(N2CCCCC2)CCCCC1)c1ccc(NS(=O)(=O)c2ccc(F)cc2)cc1`, the Potency was “inactive”.
With `Cc1ccc(Nc2nc(-c3ccc(O)cc3O)cs2)nc1` the Potency was 1.41 µM (active).
With `COc1ccc(C(=O)NCc2ccc(C)cc2)cc1S(=O)(=O)N1CCCC1` the Potency was “inactive”.
For `Cc1ccc(S(=O)(=O)N2CCC(C(=O)NCC3CCCO3)CC2)cc1` (stereo not drawn), the Potency was “inactive”.
With `CCOc1ccc(NS(=O)(=O)c2ccc(Cl)c(C(=O)N(C)Cc3cccnc3)c2)cc1` the Potency was “inactive”.
In the case of `O=C(/C=C(O)/C=C/c1ccc(O)cc1)/C=C/c1ccc(O)cc1`, the Potency is reported as “inactive”.
In the case of `O=C(Nc1cccc([N+](=O)[O-])c1)c1ccc2c(c1)OCO2`, the Potency is reported as “inactive”.
In the case of `O=C(CSc1nnnn1C1CCCC1)N1CCCCC1`, the Potency is reported as 3.16 µM (active).
In the case of `O=C(Cc1cccs1)NCc1cccc(C(F)(F)F)c1`, the Potency is reported as 2.51 µM (active).
With `COc1ccc(-c2noc(CSc3ccc(C)cc3)n2)cc1` the Potency was “inactive”.
For `CCC1(CC)NC(=O)N(CC(=O)OCC(=O)c2cc(C)c(C)cc2C)C1=O`, the Potency was “inactive”.
With `C=CCN1C(=O)c2ccc(C(=O)N3CCC(C(=O)OCC)CC3)cc2C1=O` the Potency was “inactive”.
With `O=C(Nc1nnc(-c2ccccc2)o1)c1cc(-c2cccs2)nc2ccccc12` the Potency was “inactive”.
In the case of `Cc1csc(=O)n1CCC(=O)OCC(=O)NNC(=O)c1ccc(Br)cc1`, the Potency is reported as “inactive”.
With `CCNC(=O)N1CCN(S(=O)(=O)c2ccc3c(c2)OCCCO3)CC1` the Potency was “inactive”.
In the case of `S=C(NCCc1ccccc1)N1CCCCC1`, the Potency is reported as 3.16 µM (active).
In the case of `COc1ccc(-c2sc3ccc(OC)cc3c2C#Cc2ccccn2)cc1`, the Potency is reported as “inactive”.
With `CC(C)(C)OC(=O)Nc1ccc([C@@H](NC(=O)OC(C)(C)C)C(=O)OC(C)(C)C)cc1` the Potency was “inactive”.
With `CC(C)n1c(COc2ccccc2)nc2ccccc21` the Potency was “inactive”.
With `CC1CCN(C(NC(=O)c2ccco2)C(=O)c2ccccc2)CC1` (stereo not drawn) the Potency was “inactive”.
In the case of `O=C1N/C(=N\N=C\c2ccco2)SC1Cc1ccc(F)cc1` (stereo not drawn), the Potency is reported as “inactive”.
For `N#C/C(=C(/O)COC(=O)COc1ccc(Cl)cc1)c1nc2ccccc2[nH]1`, the Potency was “inactive”.
With `O=C(COC(=O)Cn1[nH]c(=O)c2ccccc2c1=O)Nc1ncc(Cl)cc1Cl` the Potency was “inactive”.
With `COc1ccc(OC)c(CN2CCN(C(=O)CNC(=O)c3cc(C)cc(C)c3)CC2)c1` the Potency was “inactive”.
For `CCCCN(C(=O)c1ccc(S(=O)(=O)N2CCOCC2)cc1)C1CCS(=O)(=O)C1` (stereo not drawn), the Potency was “inactive”.
In the case of `Cc1ccc(C)c(NC(=O)C(c2ccccc2)N2CCN(CC(=O)NC3CC3)CC2)c1` (stereo not drawn), the Potency is reported as “inactive”.
For `O=C(/C=C/c1ccc(Cl)cc1)Nc1ccc(S(=O)(=O)Nc2ncccn2)cc1`, the Potency was “inactive”.
For `O=C(NCCc1ccc(F)cc1)c1ccc(S(=O)(=O)N2CCCCC2)cc1`, the Potency was “inactive”.
For `CN(C(=O)COC(=O)CCCc1c[nH]c2ccccc12)c1c(N)n(Cc2ccccc2)c(=O)[nH]c1=O`, the Potency was “inactive”.
With `Cc1cc(=O)oc2cc(NC(=O)C(C)Oc3ccccc3)ccc12` (stereo not drawn) the Potency was “inactive”.
For `O=C(NCCOc1ccccc1Cl)C(=O)Nc1ccccc1`, the Potency was “inactive”.
With `Cc1ccc(-n2c(SCC(=O)N3CCC(C(=O)O)CC3)nc3ccccc3c2=O)cc1C` the Potency was 2.82 µM (active).
In the case of `CCCC(=O)N(CCN1CCOCC1)c1nc2ccc(OCC)cc2s1`, the Potency is reported as “inactive”.
In the case of `Cc1ccc(F)c(NC(=O)CCc2ccccc2)c1`, the Potency is reported as 2.82 µM (active).
For `Clc1ccc(-c2nnc(SCc3nc4ccccc4s3)o2)cc1`, the Potency was “inactive”.
In the case of `COC(=O)c1cccc(NC(=O)c2cccc(N3C(=O)CCC3=O)c2)c1`, the Potency is reported as “inactive”.
For `CCCCN(C(=O)C(CCSC)N1C(=O)c2ccccc2C1=O)c1c(N)n(CCC)c(=O)[nH]c1=O` (stereo not drawn), the Potency was “inactive”.
In the case of `O=C(Nc1ccc(Br)cc1)C1CCC(=O)N1Cc1ccccc1Cl` (stereo not drawn), the Potency is reported as “inactive”.
In the case of `CCc1nc(SCC(=O)NNC(=O)c2ccc(C)cc2)c2ccccc2n1`, the Potency is reported as “inactive”.
With `Cc1ccc(S(=O)(=O)NCCNC(C)c2ccc(Br)cc2)cc1` (stereo not drawn) the Potency was “inactive”.
For `COc1ccc(OC)c(/C=N/NC(=O)c2ccc[n+](CC(=O)c3ccccc3)c2)c1`, the Potency was “inactive”.
With `COC(=O)[C@]1(C)CCC[C@@]2(C)C3CC[C@]4(OC(C)=O)C[C@@]3(CCC21)CC4=NO` (stereo partly drawn) the Potency was “inactive”.
For `CCc1cc(C(=O)Nc2nnc(C3CC3)s2)sc1C`, the Potency was “inactive”.
With `Cc1ccc(F)c(NC(=O)CCOc2ccccc2C)c1` the Potency was “inactive”.
For `Cc1ccc(-c2nc(COC(=O)c3c(C)noc3C)cs2)cc1`, the Potency was 3.55 µM (active).
With `Cc1cccc(N(C)C(=O)CN2C(=O)COc3ccc(S(=O)(=O)N4CCCCCC4)cc32)c1` the Potency was “inactive”.
In the case of `O=C(Nc1nnc(-c2ccccc2F)s1)c1ccccc1F`, the Potency is reported as 0.708 µM (active).
In the case of `O=C(O)c1cc(S(=O)(=O)Nc2ccc3cn[nH]c3c2)ccc1Br`, the Potency is reported as “inactive”.
For `CC(=O)c1ccc(N2CCN(C(=O)c3ccc(Cl)c(S(=O)(=O)NC4CC4)c3)CC2)c(F)c1`, the Potency was “inactive”.
With `CC(=O)c1c(C)[nH]c(C(=O)COc2ccc3c(C)cc(=O)oc3c2)c1C` the Potency was “inactive”.
For `COc1ccc(-c2cc(C(=O)NCCCN3CCOCC3)no2)cc1`, the Potency was “inactive”.
For `O=S(=O)(c1ccc(SCc2ccc(Br)cc2)nc1)N1CCOCC1`, the Potency was “inactive”.
For `CC1CCCN(C(=O)c2cc(-c3ccco3)nc3ccccc23)C1` (stereo not drawn), the Potency was “inactive”.
For `COc1ccc(N2CCN(C(=O)/C(C#N)=C/c3ccccc3)CC2)cc1`, the Potency was “inactive”.
For `CN(Cc1cnccn1)C(=O)c1cc(COc2cccc(C(F)(F)F)c2)on1`, the Potency was “inactive”.
In the case of `O=C(CSc1nc2ccccc2c(=O)n1CCCO)NC1CC1`, the Potency is reported as “inactive”.
In the case of `CCCOC1CCCN(C(=O)c2cc(COc3cncc(Cl)c3)on2)C1` (stereo not drawn), the Potency is reported as 1.41 µM (active).
For `O=C(Nc1cccnc1)c1cc(Cl)ccc1Cl`, the Potency was “inactive”.
For `O=c1c2ccccc2ccc2ccc(P(=O)(O)O)cc12`, the Potency was “inactive”.
With `CCCCn1c(N)c(N(CCC(C)C)C(=O)COC(=O)c2ccc(CC)cc2)c(=O)[nH]c1=O` the Potency was “inactive”.
With `CN(C(=O)CSc1nnc(-c2ccc(C(C)(C)C)cc2)n1C)C1CCS(=O)(=O)C1` (stereo not drawn) the Potency was “inactive”.
With `O=C(O)c1ccccc1N=N/C(=N/Nc1cc(S(=O)(=O)O)ccc1O)c1ccccc1` the Potency was “inactive”.
With `COC(=O)c1sc(NC(=O)c2csc3c2CCCC3)nc1C` the Potency was 3.98 µM (active).
In the case of `Cc1ccc(S(=O)(=O)NCC(=O)Nc2ccc3c(c2)OCCO3)cc1`, the Potency is reported as “inactive”.
For `Cc1c(C(C)CCCO)oc(=O)c2c1Oc1c(C)c(C(C)C[C@@H](C)O)oc(=O)c1C2` (stereo partly drawn), the Potency was “inactive”.
For `Nc1nc(SCC(=O)Nc2ccc(Cl)c([N+](=O)[O-])c2)n[nH]1`, the Potency was “inactive”.
For `Cc1ccc(S(=O)(=O)N2CCCCC2)cc1C(=O)N1CCN(CCO)CC1`, the Potency was “inactive”.
For `CN(CC(=O)NCc1ccc2c(c1)OCO2)CC(=O)Nc1ccc(F)c(F)c1F`, the Potency was “inactive”.
For `CSc1ccc(Cl)c(C(=O)OCC(=O)N2CCNC2=O)c1`, the Potency was “inactive”.
For `O=C(Nc1ccc(NC(=O)c2ccccc2F)cc1)c1ccccc1F`, the Potency was “inactive”.
In the case of `CCCCSc1nnc(-c2ccc(NC(=O)CC)cc2)n1C`, the Potency is reported as “inactive”.
For `c1ccc(-n2ncc3c2ncn2c(C4CCCCC4)nnc32)cc1`, the Potency was 3.98 µM (active).
For `Nc1ccc2nn(-c3ccc(Cl)cc3)nc2c1`, the Potency was 0.224 µM (active).
With `O=C(NCCC1=CCCCC1)c1ccc(-n2cncn2)cc1` the Potency was 3.16 µM (active).
In the case of `Cc1occc1-c1nnc(SCC(=O)NC2CCCCC2)o1`, the Potency is reported as “inactive”.
For `COc1cccc(N2CCN(CC(=O)Nc3ccnn3C3CCCC3)CC2)c1`, the Potency was “inactive”.
With `CCc1nc(Nc2ccc(NC(C)=O)cc2)c2oc3ccccc3c2n1` the Potency was “inactive”.
With `CCN(c1ccccc1)S(=O)(=O)c1cccc(C(=O)NCc2ccccc2CN2CCOCC2)c1` the Potency was “inactive”.
With `CCN(CC)S(=O)(=O)c1ccc(-c2cn3ccc(C)cc3n2)cc1` the Potency was 2.24 µM (active).
For `COc1ccc(S(=O)(=O)N2CCOCC2)cc1NC(=O)CSc1cc(C)ccc1C`, the Potency was “inactive”.
In the case of `COc1ccc(Cc2nc3ccc(C(=O)NCC4CCOCC4)cc3o2)cc1OC`, the Potency is reported as “inactive”.
For `O=C(CCc1ccccc1F)N1CCN(c2ccccc2)CC1`, the Potency was “inactive”.
In the case of `Cc1ccccc1N1CCN(C2CCCN(C(=O)c3cn4c(C)cccc4n3)C2)CC1` (stereo not drawn), the Potency is reported as “inactive”.
With `C/C(=N\NS(=O)(=O)c1ccc(Br)cc1)c1cccs1` the Potency was “inactive”.
